High-throughput results from PubChem BioAssay.
FMDV antiviral = antivirals against foot and mouth disease virus | FMDV antiviral cell-based qHTS | Potency, µM (doses to about 57.9 µM), for inactives: at the top dose activity change, negative = inhibition, usual class: inhibitors | actives 1.2% (n = 410,000); calls by dose curve; tested in HEK293T cells; further: read-out not given here; potency means the concentration at half of the fitted maximal effect; on the % scale 0 is the no-effect control and ±100 the full control effect; nearly all actives have a fitted effect of over 45% in size
HCV inh = inhibitors of hepatitis C virus infection; Huh7.5.1 HCVcc-Cre infection, luciferase reporter, 44 h; AID 651820; actives 3.4% (n = 340,000); Potency, µM (highest dose often 41.8 µM), for inactives: at the highest dose activity change, negative = inhibition, most hits filed as inhibitors; active means well fitted inhibition curve with a large enough effect; inconclusive means small, poorly fitted or top-dose-only effect, or another doubt; inactive means no such curve, though single readings can be large or run the other way; further: potency means the concentration at half of the fitted maximal effect; on the % scale 0 is the no-effect control and ±100 the full control effect
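Infectious HCV cell culture screen: compound-treated cells (1,000/well, pre-plated 4 h) are infected with HCVcc-Cre at roughly 0.5 moi and grown 44 h. Infection is quantified by luciferase signal after 15 min substrate incubation at room temperature.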
Lassa entry inh = Lassa virus entry inhibition; Lassa virus pseudotype entry inhibition, cell reporter; Potency, µM (titrated, usually from 37.9 µM), for the others: at the top dose activity change, negative = inhibition, usual class: inhibitors; actives 1.2% (n = 300,000); calls by dose curve; tested in HEK293 cells; further: potency means the concentration at half of the fitted maximal effect; on the % scale 0 is the no-effect control and ±100 the full control effect; nearly all actives have a fitted effect of over 50% in size
HCMV inh = inhibitors of human cytomegalovirus; HFF cells, HCMV-luciferase reporter, 72 h; hits give low values; activity change, negative = inhibition, % at 57.5 µM; actives 4.5% (n = 410,000); AID 1259415; in the data active means activity change below about -60%; inconclusive means no clear call, values can overlap the other calls; inactive means above about -39%; further: on the % scale 0 is the no-effect control and ±100 the full control effect
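Cell-based, HFFs, 1000 cells/well, 16 h 37C; cpds in DMSO + HCMV-luc, MOI 1 PFU/cell; 72 h 37C; OneGlo luminescence after 5 min RT; norm. to buffer vs Salinomycin 10uM.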
SARS PLP yeast = blocks SARS-CoV papain-like protease in a yeast assay; S. cerevisiae expressing SARS-CoV PLpro, growth rescue; Potency, µM (doses to about 32.9 µM), for the others: top-dose activity, positive = growth rescue, most hits filed as activators; actives 0.19% (n = 330,000); calls by dose curve; further: potency means the concentration at half of the fitted maximal effect; 0% is about no effect; nearly all actives have a fitted effect of over 55% in size
Marburg entry inh = Marburg virus entry inhibition; Potency, µM (titrated, usually from 37.8 µM), for inactives: at the highest dose activity change, negative = inhibition, hits mostly inhibitors; Marburg virus pseudotyped entry inhibition, cell reporter; actives 1.8% (n = 300,000); calls by dose curve; tested in HEK293 cells; further: potency means the concentration at half of the fitted maximal effect; on the % scale 0 is the no-effect control and ±100 the full control effect
Numbers without * were called inactive; ? = inconclusive; nt = not tested or not shown; [ ] = remark or other dose. Most compounds without a hit are left out; they make up all but 8% or so of the library.

SMILES | FMDV antiviral | HCV inh | Lassa entry inh | HCMV inh | SARS PLP yeast | Marburg entry inh
C=CCn1c(=N)n(CC(=O)c2ccc(Br)s2)c2ccccc21 | -41% | ? | ? | -74* | -7% | ?
CN1CCN(c2nc(Nc3cccc(C(F)(F)F)c3)nc(N3CCOCC3)n2)CC1 | 27% | ? | ? | -18 | -1% | 21µM*
COc1ccc2nc3oc(C(=O)N(C)c4ccc(Cl)cc4)cc3cc2c1 | -19% | nt | -21%[46.1 µM] | 4 | nt | 9%[46.1 µM]
COc1cccc(CN2CCC(C(=O)N3CCN(c4ccccc4F)CC3)CC2)c1 | -13% | 3% | 2% | 15 | 7% | -9%
COc1cc(C(C[N+](=O)[O-])c2c(N)n(C)c(=O)n(C)c2=O)ccc1O (stereo not given) | 18µM* | ? | ? | -71* | -19% | ?
CC1=C(C(=O)Nc2ccccc2)C(c2ccc(C(=O)O)cc2)n2nc(SCC(=O)c3ccc(C)cc3)nc2N1 (stereo not given) | 47% | nt | 2%[46.1 µM] | -7 | nt | nt
O=C(NCC(c1cccs1)N1CCOCC1)c1cn(-c2ccccc2)nc1-c1ccccc1 (stereo not given) | 28% | ? | 0% | -9 | 2% | 13µM*
CCCC(=O)N1CCN(c2ccc(NC(=O)c3ccco3)cc2)CC1 | 29% | 3.2µM* | 28% | 12 | -10% | 25%
CCc1ccccc1NC(=O)c1sc(-n2nc(C)c(Cc3ccccc3)c2C)nc1C | -22% | nt | 5%[46.1 µM] | 19 | nt | ?
COc1ccc(Nc2cc(O)c3ncccc3c2)cc1 | nt | nt | nt | nt | -24% | nt
O=C(NCc1ccc(Cl)cc1)c1cccnc1 | 1% | -11% | 3% | 1 | -5% | 7%
COC(=O)N/N=C/c1cn(Cc2ccc(Cl)cc2Cl)c2ccccc12 | -11% | ? | ? | -39 | -4% | 13µM*
COc1ccc(CNC(=O)Cc2c(C)c3cc4c(C)coc4c(C)c3oc2=O)cc1OC | -12% | nt | ? | 1 | nt | 7%[46.1 µM]
CCOc1ccccc1NC(=O)c1cc(-c2cc(OC)c(OC)c(OC)c2)nc2ccccc12 | -23% | 8.9µM* | 11µM* | 29 | -1% | ?
COc1ccc(CNC(=O)c2ccc(CSc3nc4ccncc4n3Cc3ccccc3F)cc2)cc1 | 7% | nt | nt | 0 | nt | -27%[46.1 µM]
CC1CCN(S(=O)(=O)c2cc(C(=O)NCc3ccccc3)n(C)c2)CC1 | -13% | nt | 3%[46.1 µM] | -81* | nt | nt
COc1ccc(C(=O)Nc2ccc(N3CCCCC3)cc2)cc1Br | 9% | ? | ? | ? | 7% | -4%
COCCNC(=O)C1CCCN(C(=O)c2ccc3c(c2)C(C)(C)CCC3(C)C)CC1 (stereo not given) | 2% | nt | nt | 24 | nt | nt
O=C(/C=C/c1ccc(Br)cc1)c1ccc(NC(=O)c2ccco2)cc1 | 4% | ? | -5% | -29 | -16% | ?
COc1cc(/C=N/NC(=O)c2ccc3c(c2)OCCO3)cc(Br)c1O | 26% | -5% | nt | 22 | 0% | nt
CCn1cc(S(=O)(=O)c2cccc(Cl)c2)c(=O)c2cc(F)c(N3CCN(C)CC3)cc21 | 7% | nt | -4%[46.1 µM] | 32 | nt | nt
CC(C)c1ccc(C(=O)N(c2ccccn2)C(C)c2ccco2)cc1 (stereo not given) | 118% | -9% | ? | 12 | 0% | 1%
O=C(c1ccc(-c2ccc([N+](=O)[O-])cc2)o1)N1CCN(S(=O)(=O)c2cccs2)CC1 | ? | 8% | -12% | -61* | -1% | -9%
COc1ccc([N+](=O)[O-])cc1NCc1cccnc1 | 4% | 7.9µM* | ? | 10 | -4% | ?
COC(=O)c1sc(N2C(=O)c3oc4ccc(C)cc4c(=O)c3C2c2ccc(OC)cc2)nc1C (stereo not given) | 0% | nt | -1%[46.1 µM] | 2 | nt | 9%[46.1 µM]
SMILES | FMDV antiviral | HCV inh | Lassa entry inh | HCMV inh | SARS PLP yeast | Marburg entry inh
Cc1ccc(S(=O)(=O)c2c(C)nn(C(C)(C)C)c2OC(=O)c2ccc(Br)o2)cc1 | ? | ? | 11µM* | -64* | -16% | ?
CC(C)c1ccc(NC(=O)C2Cc3c(-c4cccc(F)c4)ccnc3O2)cc1 (stereo not given) | -27% | nt | nt | -76* | nt | nt
O=C(CC1C(=O)N(c2ccccc2)C(=O)N1Cc1ccc(F)cc1)Nc1cccc(F)c1 (stereo not given) | 4% | nt | -27%[46.1 µM] | -26 | nt | nt
O=C(/C=C/c1ccco1)Nc1ccc(S(=O)(=O)N2CCOCC2)cc1 | 5% | 3.5µM* | -15% | -18 | 0% | 4%
CCN1C(=O)/C(=C/c2nc3ccccc3c(=O)n2-c2ccc(C)cc2)c2ccccc21 | ? | -10% | -19% | -78* | 4% | ?
COc1cccc(N2C(=O)CSC23C(=O)N(CC(=O)Nc2cc(C)ccc2C)c2ccccc23)c1 (stereo not given) | -15% | nt | -20%[46.1 µM] | 10 | nt | nt
Cc1cccc(C)c1Nc1c(-c2ccsc2)nc2ccccn12 | 0% | nt | -15%[46.1 µM] | -22 | nt | ?
Cc1ccc(C)c(Nc2ncnc(N)c2[N+](=O)[O-])c1 | -17% | 6% | 0% | -27 | 12% | -19%
CN(CC(=O)Nc1ccccc1C(F)(F)F)C(=O)c1cc(-c2cccs2)nn1-c1ccccc1 | -26% | ? | -1% | -13 | -2% | 2%
CCC1(C)Cc2c(sc(NC(=S)NC(=O)c3ccccc3)c2C#N)CO1 (stereo not given) | -2% | 7% | 1% | 7 | -30% | 14%
Cc1ccc2nc(NC(=O)CSCC(=O)OCC(=O)c3ccc(Br)cc3)sc2c1 | 7.9µM* | 4% | 7.9µM* | -4 | -1% | 3.2µM*
COc1cc(C2c3cc4c(cc3C(OC3OC5COC(c6cccs6)OC5C(O)C3O)C3COC(=O)C23)OCO4)cc(OC)c1O (stereo not given) | -18% | -31% | nt | -99* | 1% | nt
Cc1cc(C)n2c(Nc3c(C)cccc3C)c(-c3ccccn3)nc2n1 | ? | nt | nt | -69* | nt | nt
CSc1nsc(SCC(=O)Nc2ccc(O)c(C(=O)O)c2)n1 | 2% | 17% | 20%[46.1 µM] | 8 | 6% | 2%[46.1 µM]
Clc1cccc(Nc2nc(-c3ccncc3)cs2)c1 | -11% | 10µM* | ? | 146 | -1% | ?
O=c1c2ccccc2nc2c3ccccc3c3nncn3n12 | ? | 0% | 1% | ? | -1% | -4%
CCn1cc([N+](=O)[O-])c(C(=O)N2N=C(c3cccc4ccccc34)CC2c2ccccc2O)n1 (stereo not given) | ? | 11µM* | ? | 33 | 8% | ?
Cc1ccccc1OCCn1c(=S)[nH]c2c(N)ncnc21 | 74% | 18% | nt | -80* | -1% | nt
CC(=O)Nc1sc(N/N=C/c2ccccc2)nc1-c1ccc(C)cc1 | 37% | ? | 14% | -9 | 3% | 6%
COc1cc(CN2CCC(C(=O)N3CCN(c4ccccc4F)CC3)CC2)ccc1O | -21% | 22µM* | -29% | -21 | 5% | ?
CS(=O)(=O)N1CCc2cc(-c3csc(NC(=O)Cc4cccs4)n3)ccc21 | 13µM* | 1.4µM* | 13µM* | -94* | 0% | ?
CCOC(=O)c1sc2ccccc2c1OC(=O)c1ccc(C)cc1 | 15% | 14% | 4.5µM* | nt | -7% | -26%
COC(=O)c1ccc(NC(=O)N2CCc3c([nH]c4ccccc34)C2c2ccc(C)cc2)cc1 (stereo not given) | -21% | nt | ? | 9 | nt | ?
CC(C)(C)c1ccccc1NC(=O)c1cc(-c2ccncc2)nc2ccccc12 | 1% | 11µM* | -20%[46.1 µM] | 15 | -10% | ?
